# Data published in the supplement of paper PMC8728848.
# About 410 targets per protein were measured; listed, in parts, are those with the strongest signals and a random draw of the rest.
# Experiments:
# Experiment in all cases: glycan array binding signal (z-score within array); higher = stronger binding
# Conditions in all cases: glycan notation: IUPAC condensed, linker removed
# [1] = molecular target: Gal(b1-4)GlcNAc(b1-3)Gal(b1-4)GlcNAc(b1-3)Gal(b1-4)GlcNAc(b1-2)[Gal(b1-4)GlcNAc(b1-3)Gal(b1-4)GlcNAc(b1-3)Gal(b1-4)GlcNAc(b1-6)]Man(a1-6)[Gal(b1-4)GlcNAc(b1-3)Gal(b1-4)GlcNAc(b1-3)Gal(b1-4)GlcNAc(b1-2)Man(a1-3)]Man(b1-4)GlcNAc(b1-4)[Fuc(a1-6)]GlcNAc
# How it was run: (§1)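 The binding signal is a Z-score computed within each array. Data were drawn from 3228 arrays in the Consortium for Functional Glycomics database, restricted to those with a known protein sequence. Scores were averaged over arrays of the same protein sequence at different concentrations or buffers, and over linkers, and negative values can be taken as non-binding.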
# [2] = molecular target: Gal(b1-4)GlcNAc(b1-3)Gal(b1-4)GlcNAc(b1-3)Gal(b1-4)GlcNAc(b1-3)Gal(b1-4)GlcNAc(b1-2)[Gal(b1-4)GlcNAc(b1-3)Gal(b1-4)GlcNAc(b1-3)Gal(b1-4)GlcNAc(b1-3)Gal(b1-4)GlcNAc(b1-6)]Man(a1-6)[Gal(b1-4)GlcNAc(b1-3)Gal(b1-4)GlcNAc(b1-3)Gal(b1-4)GlcNAc(b1-3)Gal(b1-4)GlcNAc(b1-2)Man(a1-3)]Man(b1-4)GlcNAc(b1-4)[Fuc(a1-6)]GlcNAc
# How it was run: as §1
# [3] = molecular target: Gal(b1-4)GlcNAc(b1-3)Gal(b1-4)GlcNAc(b1-3)Gal(b1-4)GlcNAc(b1-3)Gal(b1-4)GlcNAc(b1-3)Gal(b1-4)GlcNAc(b1-2)Man(a1-3)[Gal(b1-4)GlcNAc(b1-3)Gal(b1-4)GlcNAc(b1-3)Gal(b1-4)GlcNAc(b1-3)Gal(b1-4)GlcNAc(b1-3)Gal(b1-4)GlcNAc(b1-2)Man(a1-6)]Man(b1-4)GlcNAc(b1-4)GlcNAc
# How it was run: as §1
# [4] = molecular target: Gal(b1-4)GlcNAc(b1-3)Gal(b1-4)GlcNAc(b1-3)Gal(b1-4)GlcNAc(b1-3)Gal(b1-4)GlcNAc(b1-3)Gal(b1-4)GlcNAc(b1-2)Man(a1-3)[Gal(b1-4)GlcNAc(b1-3)Gal(b1-4)GlcNAc(b1-3)Gal(b1-4)GlcNAc(b1-3)Gal(b1-4)GlcNAc(b1-3)Gal(b1-4)GlcNAc(b1-2)Man(a1-6)]Man(b1-4)GlcNAc(b1-4)[Fuc(a1-6)]GlcNAc
# How it was run: as §1
# [5] = molecular target: Gal(b1-4)GlcNAc(b1-3)Gal(b1-4)GlcNAc(b1-3)Gal(b1-4)GlcNAc(b1-3)Gal(b1-4)GlcNAc(b1-3)Gal(b1-4)GlcNAc(b1-2)[Gal(b1-4)GlcNAc(b1-3)Gal(b1-4)GlcNAc(b1-3)Gal(b1-4)GlcNAc(b1-3)Gal(b1-4)GlcNAc(b1-3)Gal(b1-4)GlcNAc(b1-6)]Man(a1-6)[Gal(b1-4)GlcNAc(b1-3)Gal(b1-4)GlcNAc(b1-3)Gal(b1-4)GlcNAc(b1-3)Gal(b1-4)GlcNAc(b1-3)Gal(b1-4)GlcNAc(b1-2)Man(a1-3)]Man(b1-4)GlcNAc(b1-4)[Fuc(a1-6)]GlcNAc
# How it was run: as §1
# [6] = molecular target: Gal(b1-4)GlcNAc(b1-3)Gal(b1-4)GlcNAc(b1-3)GalNAc
# How it was run: as §1
# Gal3S(b1-3)GalNAc = molecular target: Gal3S(b1-3)GalNAc
# How it was run: as §1
# Gal3S(b1-4)Glc6S = molecular target: Gal3S(b1-4)Glc6S
# How it was run: as §1
# [7] = molecular target: Gal3S(b1-4)[Fuc(a1-3)]GlcNAc
# How it was run: as §1
# Gal6S(b1-3)GlcNAc = molecular target: Gal6S(b1-3)GlcNAc
# How it was run: as §1
# [8] = molecular target: GalNAc(b1-3)Gal(a1-6)Gal(b1-4)Glc
# How it was run: as §1
# GlcA(b1-6)Gal = molecular target: GlcA(b1-6)Gal
# How it was run: as §1
# [9] = molecular target: GlcNAc(b1-2)Man(a1-3)[GlcNAc(b1-2)Man(a1-6)]Man(b1-4)GlcNAc(b1-4)GlcNAc
# How it was run: as §1
# [10] = molecular target: GlcNAc(b1-2)[GlcNAc(b1-4)]Man(a1-3)[GlcNAc(b1-4)][GlcNAc(b1-2)Man(a1-6)]Man(b1-4)GlcNAc(b1-4)GlcNAc
# How it was run: as §1
# [11] = molecular target: GlcNAc(b1-2)[GlcNAc(b1-4)]Man(a1-3)[GlcNAc(b1-4)][GlcNAc(b1-2)[GlcNAc(b1-6)]Man(a1-6)]Man(b1-4)GlcNAc(b1-4)GlcNAc
# How it was run: as §1
# [12] = molecular target: GlcNAc(b1-2)[GlcNAc(b1-6)]Man(a1-6)[GlcNAc(b1-2)Man(a1-3)]Man(b1-4)GlcNAc(b1-4)GlcNAc
# How it was run: as §1
# [13] = molecular target: GlcNAc(b1-3)Gal(b1-4)GlcNAc(b1-3)Gal(b1-4)GlcNAc(b1-3)Gal(b1-4)GlcNAc(b1-2)[GlcNAc(b1-3)Gal(b1-4)GlcNAc(b1-3)Gal(b1-4)GlcNAc(b1-3)Gal(b1-4)GlcNAc(b1-6)]Man(a1-6)[GlcNAc(b1-3)Gal(b1-4)GlcNAc(b1-3)Gal(b1-4)GlcNAc(b1-3)Gal(b1-4)GlcNAc(b1-2)Man(a1-3)]Man(b1-4)GlcNAc(b1-4)[Fuc(a1-6)]GlcNAc
# How it was run: as §1
# [14] = molecular target: GlcNAc(b1-3)Gal(b1-4)GlcNAc(b1-3)Gal(b1-4)GlcNAc(b1-3)Gal(b1-4)GlcNAc(b1-3)Gal(b1-4)GlcNAc(b1-2)Man(a1-3)[GlcNAc(b1-3)Gal(b1-4)GlcNAc(b1-3)Gal(b1-4)GlcNAc(b1-3)Gal(b1-4)GlcNAc(b1-3)Gal(b1-4)GlcNAc(b1-2)Man(a1-6)]Man(b1-4)GlcNAc(b1-4)[Fuc(a1-6)]GlcNAc
# How it was run: as §1
# [15] = molecular target: GlcNAc(b1-3)Gal(b1-4)GlcNAc(b1-3)Gal(b1-4)GlcNAc(b1-3)Gal(b1-4)GlcNAc(b1-3)Gal(b1-4)GlcNAc(b1-2)[GlcNAc(b1-3)Gal(b1-4)GlcNAc(b1-3)Gal(b1-4)GlcNAc(b1-3)Gal(b1-4)GlcNAc(b1-3)Gal(b1-4)GlcNAc(b1-6)]Man(a1-6)[GlcNAc(b1-3)Gal(b1-4)GlcNAc(b1-3)Gal(b1-4)GlcNAc(b1-3)Gal(b1-4)GlcNAc(b1-3)Gal(b1-4)GlcNAc(b1-2)Man(a1-3)]Man(b1-4)GlcNAc(b1-4)[Fuc(a1-6)]GlcNAc
# How it was run: as §1
# [16] = molecular target: GlcNAc(b1-3)[GlcNAc(b1-6)]GlcNAc
# How it was run: as §1
# [17] = molecular target: Man(a1-2)Man(a1-2)Man(a1-3)[Man(a1-2)Man(a1-6)[Man(a1-3)]Man(a1-6)]Man(b1-4)GlcNAc(b1-4)GlcNAc
# How it was run: as §1
# [18] = molecular target: Man(a1-2)Man(a1-6)[Man(a1-3)]Man(a1-6)[Man(a1-2)Man(a1-2)Man(a1-3)]Man(b1-4)GlcNAc(b1-4)GlcNAc
# How it was run: as §1
# [19] = molecular target: Man(a1-3)[Man(a1-6)]Man(a1-6)[Man(a1-2)Man(a1-3)]Man(b1-4)GlcNAc(b1-4)GlcNAc
# How it was run: as §1
# [20] = molecular target: Neu5Ac(a2-3)Gal(b1-3)[Fuc(a1-4)]GlcNAc(b1-3)Gal(b1-4)[Fuc(a1-3)]GlcNAc
# How it was run: as §1
# [21] = molecular target: Neu5Ac(a2-3)Gal(b1-4)GlcNAc(b1-2)Man(a1-3)[GlcNAc(b1-2)Man(b1-4)GlcNAc(b1-2)Man(a1-6)]Man(b1-4)GlcNAc(b1-4)GlcNAc
# How it was run: as §1
# [22] = molecular target: Neu5Ac(a2-3)Gal(b1-4)GlcNAc(b1-3)Gal(b1-4)GlcNAc(b1-3)GalNAc
# How it was run: as §1
# [23] = molecular target: Neu5Ac(a2-3)Gal(b1-4)[Fuc(a1-3)]GlcNAc
# How it was run: as §1
# [24] = molecular target: Neu5Ac(a2-3)[GalNAc(b1-4)]Gal(b1-4)GlcNAc
# How it was run: as §1
# [25] = molecular target: Neu5Ac(a2-6)Gal(b1-4)GlcNAc(b1-2)[Neu5Ac(a2-6)Gal(b1-4)GlcNAc(b1-6)]Man(a1-6)[Neu5Ac(a2-6)Gal(b1-4)GlcNAc(b1-2)Man(a1-3)][GlcNAc(b1-4)]Man(b1-4)GlcNAc(b1-4)GlcNAc
# How it was run: as §1
# [26] = molecular target: Neu5Ac(a2-8)Neu5Ac(a2-8)Neu5Ac(a2-3)Gal(b1-4)Glc
# How it was run: as §1
binder,measurement,setting,value
Gal 7 (Homo sapiens) (protein) MSNVPHKSSLPEGIRPGTVLRIRGLVPPNASRFHVNLLCGEEGGSDAALHFNPRLDTSEVVFNSKEGGSWGREERGPGVPFGRGQPFEVLIIASDDGFKAVVGDAQYHHFRHRLPLARVRLVEVGGDVQLDSVRIF,glycan array binding signal (z-score),[1],4.93
same,glycan array binding signal (z-score),[2],5.2
same,glycan array binding signal (z-score),[3],4.95
same,glycan array binding signal (z-score),[4],4.93
same,glycan array binding signal (z-score),[5],5.14
same,glycan array binding signal (z-score),[6],-0.127
same,glycan array binding signal (z-score),Gal3S(b1-3)GalNAc,0.538
same,glycan array binding signal (z-score),Gal3S(b1-4)Glc6S,2.04
same,glycan array binding signal (z-score),[7],-0.312
same,glycan array binding signal (z-score),Gal6S(b1-3)GlcNAc,-0.324
same,glycan array binding signal (z-score),[8],-0.319
same,glycan array binding signal (z-score),GlcA(b1-6)Gal,-0.332
same,glycan array binding signal (z-score),[9],-0.324
same,glycan array binding signal (z-score),[10],-0.311
same,glycan array binding signal (z-score),[11],-0.33
same,glycan array binding signal (z-score),[12],-0.2
same,glycan array binding signal (z-score),[13],5.04
same,glycan array binding signal (z-score),[14],4.94
same,glycan array binding signal (z-score),[15],5.06
same,glycan array binding signal (z-score),[16],-0.33
same,glycan array binding signal (z-score),[17],-0.333
same,glycan array binding signal (z-score),[18],-0.185
same,glycan array binding signal (z-score),[19],-0.158
same,glycan array binding signal (z-score),[20],-0.197
same,glycan array binding signal (z-score),[21],-0.355
same,glycan array binding signal (z-score),[22],-0.259
same,glycan array binding signal (z-score),[23],-0.305
same,glycan array binding signal (z-score),[24],-0.248
same,glycan array binding signal (z-score),[25],-0.274
same,glycan array binding signal (z-score),[26],-0.015
